Experimental data published in publication PMC7155171, “Probing the Open Global Health Chemical Diversity Library for Multistage-Active Starting Points for Next-Generation Antimalarials” (ACS Infectious Diseases, 2020).

Legend:
[1] = system: P. berghei liver stage (PbLuc); parameters: species or system HepG2-A16-CD81; P. berghei luciferase sporozoite infection of hepatocytes, liver stage luminescence; conditions: inhibitor; for PbLuc primary screen (10uM): inhibition % (n=1): 48 h
[2] = system: HepG2-A16-CD81 hepatocytes; parameters: Uninfected hepatocyte viability, CellTiter-Glo luminescence; conditions: cytotoxicity primary screen, inhibitor

Compound | PbLuc primary screen (10uM): inhibition % (n=1) [1] | PbLuc primary screen (2uM): inhibition % (n=1) [1] | HepG2 toxicity primary screen (10uM): inhibition % (n=1) [2]
CCc1c(C)nn2c(=O)cc(C3CCN(C(=O)c4ccccn4)C3)[nH]c12 (stereo not drawn) [DDD01056906] | 44.95% | -16.2% | 6.7%
Cc1[nH]n(C2CCCCC2)c2nc(C(C)(C)CN3CCOCC3)nc1-2 [DDD01254749] | -16.9% | 48.54% | -3.64%
Fc1cccc(C2=NN=CC2=C2NC(CN3CCOCC3)=NO2)c1 [DDD01244908] | 13.7% | 24.36% | -7.58%
Cc1ccccc1CN(C)C(=O)CCC1=NC(=C2N=CN=N2)NO1 [DDD01062116] | 13.7% | 27.4706% | -42.09%
Cc1[nH]n(C2CCCC2)c2nc(C(C)(C)CN3CCN(C)CC3)nc1-2 [DDD01248613] | 49.4% | 34.18% | -6.61%
Cc1cccc(C2N3CCC4(CC3)c3[nH]c5ccccc5c3CCN24)n1 (stereo not drawn) [DDD01058402] | -19.7% | 38.22% | 8.06%
CN(Cc1ccc(F)c(F)c1)C(=O)CCC1=NC(=C2N=CN=N2)NO1 [DDD01062114] | 55.4% | 6.397% | -43.56%
CCc1c(C)[nH]c2cc(C3CCN(CCc4ccccc4)C3)nn2c1=O (stereo not drawn) [DDD01060567] | 83.3% | 20.31% | -20.1%
CCCc1nn(C)c(N)c1-c1ccc2c(c1)OCO2 [DDD01074641] | 27.6% | 5.918% | -51.45%
CCc1c(C)nn2c(=O)cc(C3CCN(C(=O)C4CC4)C3)[nH]c12 (stereo not drawn) [DDD01057056] | 26.6% | 11.53% | 1.97%
Cn1nc(C2CC2)c(-c2ccc3c(c2)OCO3)c1N [DDD01074640] | 16.5% | 58.6% | -47.475%
Cc1ccc(CN2CCc3c([nH]c4cc(C5CC5)nn4c3=O)C2)s1 [DDD01058491] | 44.3% | 31.81% | -3.69%
COCCC(=O)N1CCC(c2cc(=O)n(C)[nH]2)C1 (stereo not drawn) [DDD01060470] | 0.301% | 15.3% | -23.1%
Cc1ncc(CN2CCc3c([nH]c4cc(C5CC5)nn4c3=O)C2)n1C [DDD01058398] | 47.1% | 42.53% | 6.62%
Cc1nc(N2CCCC2)ncc1-c1cc(=O)n2ncnc2[nH]1 [DDD01038581] | 16.8% | 10.62% | 10.6%
CCc1nn(C)c(N)c1-c1ccc2c(c1)OCO2 [DDD01074639] | 53.6% | 37.53% | -45.08%
CCn1[nH]cc2nc(-c3cc(OC)c(OC)cc3OC)nc1-2 [DDD01254934] | 26.5% | 13.04% | -2.61%
Cc1ncc(CN2CCc3[nH]c4cc(C(C)(C)C)nn4c(=O)c3C2)n1C [DDD01058400] | -12.3% | 26.69% | 8.62%
Cc1[nH]n(Cc2ccc(F)cc2)c2nnc(N)c1-2 [DDD01012470] | 78.2% | 11.14% | 1.11%

Compound | PbLuc primary screen (10uM): inhibition % (n=1) [1] | PbLuc primary screen (2uM): inhibition % (n=1) [1] | HepG2 toxicity primary screen (10uM): inhibition % (n=1) [2]
COCC(=O)N1Cc2[nH]c3c(C)c(-c4cccs4)nn3c(=O)c2C1 [DDD01056747] | 27.2% | 46.04% | -4.81%
COc1cc(F)ccc1-c1nc2c(C3CC3)[nH]n(C)c-2n1 [DDD01248843] | -24.9% | -27.89% | -1.72%
CCc1cc(=O)n2nc(C3CCN(C(=O)c4ccncc4)CC3)cc2[nH]1 [DDD01057177] | 32.85% | -9.67% | 3.51%
Cn1ccc(C(=O)N2CCCC(c3cc(=O)n(C)[nH]3)C2)n1 (stereo not drawn) [DDD01060541] | 36.4% | 2.044% | -13.7%
COc1ccc(F)cc1-c1nc2c(C3CC3)[nH]n(C)c-2n1 [DDD01250494] | -12.1% | -45.41% | -2.18%
Cc1[nH]c2cc(C3CCN(Cc4ccccc4F)C3)nn2c(=O)c1C (stereo not drawn) [DDD01060615] | 61.7% | 28.64% | 5.52%
Cc1[nH]n(C2CCS(=O)(=O)C2)c(=O)c1Cc1ccc(Br)cc1 (stereo not drawn) [DDD01026979] | 43.4% | 14.54% | -41.615%
Cc1ncsc1C(=O)N1CCCCC1c1cc2[nH]c(C)c(C)c(=O)n2n1 (stereo not drawn) [DDD01059037] | -26.2% | 11.32% | -8.94%
CCc1c(C)[nH]c2cc(C3CCN(Cc4ccccc4F)C3)nn2c1=O (stereo not drawn) [DDD01270117] | 85.9% | 29.7326% | 1.7%
CCc1ccc(C(C)NC(=O)CCC2=NC(=C3N=CN=N3)NO2)cc1 (stereo not drawn) [DDD01068289] | 38.8% | -21.47% | -1.98%
Cc1nsc(N2CCCN(CC(=O)N(C)C3CC3)CC2)n1 [DDD01066804] | 68.5% | -11.55% | -3.98%
Cc1[nH]n(C2CCS(=O)(=O)C2)c(=O)c1Cc1cccc(Cl)c1 (stereo not drawn) [DDD01026994] | 28.5% | 34.05% | -46.865%
CCC(=O)Nc1[nH]nc2c1c(C)nn2Cc1cccc(OC)c1 [DDD01063148] | -31% | 15.82% | -9.24%
O=C(CNC(=O)N1CCc2c([nH]c3ccc(Cl)cc23)C1)N1CCOCC1 [DDD01035668] | 18.2% | -2.915% | 8.32%
CCc1cc(=O)n2nc(C3CCCN3C(=O)c3ccccn3)cc2[nH]1 (stereo not drawn) [DDD01057178] | 18.85% | -15.38% | -0.805%
CCc1c(C)[nH]c2cc(C3CCN(Cc4cccc(F)c4)C3)nn2c1=O (stereo not drawn) [DDD01060569] | 77.3% | 65.74% | -6.43%
Cc1[nH]n(C2CCS(=O)(=O)C2)c(=O)c1Cc1ccccc1 (stereo not drawn) [DDD01026976] | 36.9% | -17.38% | -44.6%
CC(NC(=O)CCC1=NC(=C2N=CN=N2)NO1)c1ccc(F)cc1F (stereo not drawn) [DDD01068293] | 33.4% | -26.534% | -2.05%
Cc1[nH]n(-c2ccccc2)c2nc(C(C)(C)CN3CCN(C)CC3)nc1-2 [DDD01252143] | 8.08% | 38.49% | -2.13%

Compound | PbLuc primary screen (10uM): inhibition % (n=1) [1] | PbLuc primary screen (2uM): inhibition % (n=1) [1] | HepG2 toxicity primary screen (10uM): inhibition % (n=1) [2]
COCCC(=O)N1Cc2[nH]c3c(C)c(-c4cccs4)nn3c(=O)c2C1 [DDD01056578] | -5.78% | -12.93% | -1.19%
COc1cc2c(cc1-c1nc3c[nH]n(C(C)C4CC4)c-3n1)OCO2 (stereo not drawn) [DDD01244142] | 34% | 67.28% | 4.82%
COc1ccc(-c2c(C)nn3c(N)c(C#N)nnc23)cc1 [DDD01035158] | 3.19% | -31.95% | -8.26%
COc1cc2c(cc1-c1nc3c[nH]n(C(C)C(C)C)c-3n1)OCO2 (stereo not drawn) [DDD01255421] | 31.9% | 7.665% | 8.61%
COCC(=O)Nc1[nH]nc2c1c(C)nn2Cc1cccc(OC)c1 [DDD01063147] | -14.8% | 27.76% | -11.7%
CCCn1ncc(-c2nc3c[nH]n(CC)c-3n2)c1C [DDD01252709] | -42.8% | -36.8% | 4.05%
Cc1[nH]n(C2CCS(=O)(=O)C2)c(=O)c1CCc1ccccc1 (stereo not drawn) [DDD01026977] | 5.33% | -33.83% | -50.25%
Cc1cc(=O)n(-c2ccc3nnc(C)n3n2)[nH]1 [DDD01038570] | 6.83% | 18.99% | 9.24%
Cc1[nH]n(C2CCS(=O)(=O)C2)c(=O)c1Cc1ccccc1Cl (stereo not drawn) [DDD01026964] | 34.1% | -0.8948% | -45.665%
CCc1ccc(NC(=O)Nc2c(O)c3ccccc3oc2=O)cc1 [DDD01037337] | -11.4% | 49.69% | 5.95%
COc1ccc(-c2c(C(C)C)nn3c(N)c(C#N)nnc23)cc1 [DDD01035184] | 53.1% | 9.631% | -12.2%
CCn1[nH]cc2nc(-c3cc4c(cc3OC)OCO4)nc1-2 [DDD01244413] | -7.2% | 27.42% | -2.99%
Cn1nc(C2CCC2)c(-c2ccc3c(c2)OCO3)c1N [DDD01074643] | 64.7% | 14.0603% | -42.27%
CCc1nc(CN(C)C2CCN(CCn3cc(C#N)cn3)C2)no1 (stereo not drawn) [DDD01304196] | 41.4% | -38.96% | -6.12%
CCc1cc(=O)n2nc(C3CCN(C(=O)c4cccnc4)CC3)cc2[nH]1 [DDD01057176] | 13.3% | -5.593% | 7.09%
COc1cc2c(cc1-c1nc3c[nH]n(C(C)C)c-3n1)OCO2 [DDD01249461] | 7.31% | 60.13% | -6.85%
Cc1[nH]n(-c2ccc(F)cc2)c2nnc(N)c1-2 [DDD01065623] | 46.4% | 39.0185% | 13.6%
COCCCC(=O)N1CC(=O)Nc2cc(Br)ccc21 [DDD01075689] | -20.4% | 22.41% | 5.89%
CCc1nn2c(N)c(C#N)nnc2c1-c1ccc(OC)cc1 [DDD01035159] | 22.9% | 19.08% | -3.73%
